Compound activity: PubChem, National Center for Advancing Translational Sciences (NCATS)
3T3 cytotox = kills NIH 3T3 cells; NIH 3T3 viability, CellTiter-Glo ATP luminescence, 48-72 h; hit rate 4.3% among 94,000; AID 1345082; Potency, µM (titrated, usually from 96.7 µM), for inactives: at the top dose activity change, negative = cytotoxicity, most hits filed as inhibitors; further: on the % scale 0 is the no-effect control and ±100 the full control effect; nearly all actives have a fitted effect of over 55% in size
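ATP-dependent luminescence (CellTiter-Glo) served as the viability signal for NIH 3T3 cells treated with compound for 48 or 72 hr at 37 °C.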
NPR1 antag = blocks ANP-stimulated signaling of human Npr1 receptor; HEK293 hNpr1 GloSensor cGMP, ANP-stimulated luminescence; Potency, µM (doses to about 46.3 µM), for the others: top-dose activity change, negative = inhibition, usual class: inhibitors; hit rate 1.6% among 76,000; P16066; calls by dose curve; further: on the % scale 0 is the no-effect control and ±100 the full control effect; nearly all actives have a fitted effect of over 60% in size
Target sequence (P16066 whole entry, looked up): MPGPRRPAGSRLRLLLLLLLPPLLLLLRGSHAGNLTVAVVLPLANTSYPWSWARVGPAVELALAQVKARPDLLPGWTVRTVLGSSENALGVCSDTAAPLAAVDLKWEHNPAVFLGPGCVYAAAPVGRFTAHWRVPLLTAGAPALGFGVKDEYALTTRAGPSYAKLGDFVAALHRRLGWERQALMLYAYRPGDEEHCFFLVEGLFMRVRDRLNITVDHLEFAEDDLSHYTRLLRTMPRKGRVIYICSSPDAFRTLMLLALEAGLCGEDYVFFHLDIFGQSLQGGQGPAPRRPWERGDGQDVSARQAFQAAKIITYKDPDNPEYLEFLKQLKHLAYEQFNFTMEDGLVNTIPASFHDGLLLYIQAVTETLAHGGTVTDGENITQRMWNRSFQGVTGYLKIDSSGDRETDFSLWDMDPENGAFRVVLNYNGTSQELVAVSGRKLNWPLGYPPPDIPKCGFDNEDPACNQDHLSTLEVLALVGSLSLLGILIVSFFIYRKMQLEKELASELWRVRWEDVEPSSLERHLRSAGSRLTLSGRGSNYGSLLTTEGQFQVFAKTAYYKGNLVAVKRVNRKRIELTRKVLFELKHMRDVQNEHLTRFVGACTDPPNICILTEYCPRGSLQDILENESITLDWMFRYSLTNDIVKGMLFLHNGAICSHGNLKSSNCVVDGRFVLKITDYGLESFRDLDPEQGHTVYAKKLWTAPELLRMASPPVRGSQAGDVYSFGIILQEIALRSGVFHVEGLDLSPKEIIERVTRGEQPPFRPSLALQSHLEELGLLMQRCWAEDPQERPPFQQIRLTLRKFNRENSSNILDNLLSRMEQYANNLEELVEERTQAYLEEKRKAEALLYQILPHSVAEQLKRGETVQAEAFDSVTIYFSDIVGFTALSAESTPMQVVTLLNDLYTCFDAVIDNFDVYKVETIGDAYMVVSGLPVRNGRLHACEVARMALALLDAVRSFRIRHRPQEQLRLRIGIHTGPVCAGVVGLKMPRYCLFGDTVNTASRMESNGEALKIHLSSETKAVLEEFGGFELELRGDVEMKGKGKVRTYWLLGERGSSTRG
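Compound pre-incubated 30 min at room temperature on GloSensor-loaded HEK293 cells stably carrying hNpr1 and the pGS-40F cGMP biosensor. Stimulation uses hNppA at 0.1 nM final; luminescence is taken at baseline and 20 min post-agonist.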
Luciferase inh = blocks purified firefly luciferase enzyme activity; P08659; purified P. pyralis luciferase, luminescence, biochemical; Potency, µM (series often up to 115 µM), actives largely listed as inhibitors; hit rate 2.5% among 76,000; further: on the % scale 0 is the no-effect control and ±100 the full control effect; nearly all actives have a fitted effect of over 65% in size
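Purified 10nM P. pyralis luciferase with 10uM D-luciferin and 10uM ATP in 50mM Tris acetate pH 7.5, 10mM Mg acetate, 0.01% Tween-20, 0.05% BSA. qHTS titration; luminescence read by CCD imager.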
GPT2 inh = inhibitors of human GPT2 alanine aminotransferase. Q8TD30. Recombinant GPT2, coupled pyruvate oxidase/HRP Amplex Red fluorescence. Potency, µM (highest dose often 57.7 µM), for the others: at the top dose activity change, negative = inhibition, hits mostly inhibitors. hit rate 0.25% among 100,000; further: on the % scale 0 is the no-effect control and ±100 the full control effect; nearly all actives have a fitted effect of over 60% in size
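Fluorescence of coupled pyruvate oxidase/HRP/Amplex Red system (50uM Amplex, 30 min, dark) reports pyruvate formed by GPT2. Enzyme reaction: 10ng/uL GPT2, 2mM L-alanine, 250uM a-KG, 30 min room temperature, pH 7.5; 50uM AOA control.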
HEK cytotox = cytotoxic compounds in HEK 293 cells; HEK 293 viability, ATP luminescence (CellTiter-Glo), 48-72 h; Potency, µM (highest dose often 115 µM), for inactives: at the highest dose activity change, negative = cytotoxicity, most hits filed as inhibitors; hit rate 6.6% among 94,000; AID 1345083; further: on the % scale 0 is the no-effect control and ±100 the full control effect; nearly all actives have a fitted effect of over 60% in size
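HEK 293 seeded at 250 cells/well receive compound via pintool. After 48 or 72 hr at 37 degree Celsius, 5% CO2 and 95% humidity, CellTiter-Glo is dispensed and luminescence read following 10 min at room temperature.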
NPR1 antag cnf = confirmation of human Npr1 natriuretic peptide receptor antagonists; shares compounds with NPR1 antag; HEK293 hNpr1 cGMP GloSensor luminescence, ANP-stimulated; Potency, µM (top dose mostly 57.6 µM), for the others: at the highest dose activity change, negative = inhibition, most hits filed as inhibitors; hit rate 76% among 1,400; AID 1347044; calls by dose curve; further: nearly all actives have a fitted effect of over 70% in size
NPR2 antag = antagonizes human Npr2, subtype selectivity check | shares compounds with NPR1 antag | HEK293 hNpr2 GloSensor cGMP luminescence, CNP-stimulated | Potency, µM (doses to about 57.6 µM), inactives show top-dose activity change, negative = inhibition, actives largely listed as inhibitors | hit rate 67% among 1,400; calls by dose curve; further: nearly all actives have a fitted effect of over 70% in size
FLuc inh counter = counter-screen for Npr1 antagonists: firefly luciferase inhibitors | hit rate 0.7% among 1,400 | shares compounds with NPR1 antag | purified FLuc enzyme, luminescence, Km substrate | Potency, µM (series often up to 57.6 µM), for inactives: at the top dose activity change, negative = inhibition, actives largely listed as inhibitors | AID 1347047; further: 0% is about no effect
GloSensor cGMP = control cell line activity, Npr1 antagonist counter-screen. shares compounds with NPR1 antag. HEK293 GloSensor cGMP, SNP-stimulated, luminescence. Potency, µM (top dose mostly 57.6 µM), for inactives: top-dose activity change, negative = inhibition, hits mostly inhibitors. hit rate 69% among 1,400. AID 1347051; calls by dose curve; further: on the % scale 0 is the no-effect control and ±100 the full control effect; nearly all actives have a fitted effect of over 70% in size
* marks the source's active call; other numbers are inactive results; [ ] = another dose, or the depositor's remark. Only some compounds are listed: those with a hit (about 10% of all), similar ones and a draw of the others. Unless noted, the call rests on the fitted dose curve; in most records, active means well fitted curve in the direction sought with a large enough effect; inconclusive means small, poorly fitted or top-dose-only effect, or another doubt; inactive means no such curve, though single readings can be large; an effect the other way counts as inactive or inconclusive. Potency means the concentration at half of the fitted maximal effect.

`CO[C@@H]1CO[C@H]2[C@@H]1OC[C@@H]2NS(C)(=O)=O` gave 3T3 cytotox -2%[174 µM], NPR1 antag -12%[70.6 µM], Luciferase inh inactive, GPT2 inh 0%[88.5 µM] and HEK cytotox 1%[230 µM].
Cc1cnc(C(=O)N[C@@H]2CCC[C@@H]2C(=O)NCCN2CCOCC2)cn1 was read as 3T3 cytotox inactive, NPR1 antag 1%, Luciferase inh inactive, GPT2 inh inactive and HEK cytotox -9%.
Screening O=C(Cc1ccc(F)cc1)NC1CCN(Cc2cccc(-c3cccs3)c2)CC1 returned 3T3 cytotox -12%, GPT2 inh 3% and HEK cytotox -1%.
`Cc1ccc(NC(=O)C2CC(=O)N(c3n[nH]c4cccc(F)c34)C2)nc1` (centres undefined) gave 3T3 cytotox inactive, NPR1 antag 5%, Luciferase inh inactive, GPT2 inh inactive and HEK cytotox 6%.
COc1ccc2ccc(OCc3nc(C(=O)N(C)Cc4cc(C)no4)co3)cc2c1 was read as 3T3 cytotox inconclusive, NPR1 antag inconclusive, Luciferase inh inactive, GPT2 inh inactive, HEK cytotox inconclusive, NPR1 antag cnf 31µM*, NPR2 antag inconclusive, FLuc inh counter -22% and GloSensor cGMP inconclusive.
Cc1nn2c(c1-c1ccnn1C(C)C)N(Cc1ccc(C(=O)O)s1)CCC2 was read as 3T3 cytotox 13µM*, NPR1 antag 16µM*, Luciferase inh inactive, GPT2 inh -15%[88.5 µM], HEK cytotox inconclusive, NPR1 antag cnf 11µM*, NPR2 antag 11µM*, FLuc inh counter 0%[86.2 µM] and GloSensor cGMP 14µM*.
Screening CCc1cnc(N2CCC(COc3ccc4c(cnn4CC[S+](C)(=O)[O-])c3)CC2)nc1 returned 3T3 cytotox -23%, NPR1 antag 8.9µM*, Luciferase inh inactive, GPT2 inh 1%, HEK cytotox inconclusive, NPR1 antag cnf 8.6µM*, NPR2 antag 9.7µM*, FLuc inh counter 0% and GloSensor cGMP 6.9µM*.
COc1nccc(N2CCC(CC(=O)NCc3ccc(F)c(Cl)c3)CC2)n1 was read as 3T3 cytotox inconclusive, NPR1 antag 11µM*, Luciferase inh inactive, GPT2 inh -10%, HEK cytotox inconclusive, NPR1 antag cnf 24µM*, NPR2 antag 22µM*, FLuc inh counter 3% and GloSensor cGMP 24µM*.
For CC(C)(C)CC(=O)N[C@H]1C[C@@H](Cc2cc(COc3ccccc3)on2)C1(C)C the results were 3T3 cytotox inconclusive, NPR1 antag 14µM*, Luciferase inh inactive, GPT2 inh 3%[88.5 µM], HEK cytotox inconclusive, NPR1 antag cnf 13µM*, NPR2 antag 16µM*, FLuc inh counter 2%[86.2 µM] and GloSensor cGMP 14µM*.
`O=C(N1CCOCC1)N1C2CCC1CN(c1ccc(C(F)(F)F)cc1)C2` gave 3T3 cytotox 14µM*, GPT2 inh -1%, HEK cytotox inconclusive, NPR1 antag cnf 22µM*, NPR2 antag 22µM*, FLuc inh counter 5% and GloSensor cGMP 19µM*.
O=C(c1ccccc1Br)N1CCN(c2cc(-c3ccc(Cl)cc3)[nH]n2)CC1 was read as 3T3 cytotox 25µM*, NPR1 antag 2.5µM*, Luciferase inh inactive, GPT2 inh -26%, HEK cytotox inconclusive, NPR1 antag cnf 19µM*, NPR2 antag 19µM*, FLuc inh counter 0% and GloSensor cGMP 12µM*.
Screening CN(Cc1ccccc1)Cc1ccc(-c2ccccc2)cc1 returned 3T3 cytotox -21%[138 µM], NPR1 antag 0%[70.6 µM], Luciferase inh inactive, GPT2 inh inactive and HEK cytotox inconclusive.
Screening CNc1cc(C2CC(Nc3nc(N)nc(C)c3Cl)C2)nc(COC)n1 (centres undefined) returned 3T3 cytotox -5%, NPR1 antag -9%, Luciferase inh inactive, GPT2 inh inconclusive and HEK cytotox -22%.
Screening Cn1ccnc1C(=O)N1C[C@@H](Oc2cccnc2)C[C@H]1C(=O)NC1CC1 returned 3T3 cytotox -15%, NPR1 antag -3%, Luciferase inh inactive, GPT2 inh -5% and HEK cytotox -6%.
`O=C(c1ccc(F)cc1)N1CCC(n2cc(-c3nc(-c4ccccc4)no3)nn2)CC1` gave 3T3 cytotox inconclusive, NPR1 antag inconclusive, Luciferase inh inactive, GPT2 inh inactive, HEK cytotox inconclusive, NPR1 antag cnf inconclusive, NPR2 antag inconclusive, FLuc inh counter -17% and GloSensor cGMP 24µM*.
`COCCN1C(=O)CO[C@H]2CN(CCCc3ccccc3)C[C@H]21` gave 3T3 cytotox inconclusive, NPR1 antag 14µM*, Luciferase inh inactive, GPT2 inh -4%[88.5 µM], HEK cytotox inconclusive, NPR1 antag cnf 16µM*, NPR2 antag 20µM*, FLuc inh counter -2%[86.2 µM] and GloSensor cGMP 13µM*.
`O=C(Nc1ccc(F)cc1F)c1cnc(-c2ccc(F)cc2)nc1-c1ccncc1` gave 3T3 cytotox -15%, NPR1 antag -17%, Luciferase inh inactive, GPT2 inh inactive and HEK cytotox -22%.
For Cc1ccccc1N1Cc2c(ncnc2N2CCN(c3ncccn3)CC2)N(C)CC1=O the results were 3T3 cytotox -13%, NPR1 antag 5%, Luciferase inh inactive, GPT2 inh -4% and HEK cytotox -1%.
`Cc1nc2cccnc2n1CC1CCCN(C(=O)Nc2ccccc2C(F)(F)F)C1` (centres undefined) gave 3T3 cytotox -16%, NPR1 antag -3%, Luciferase inh inactive, GPT2 inh inactive and HEK cytotox -10%.
